# Source: PubChem BioAssay AID1654 (Sanford-Burnham Center for Chemical Genomics, 2009)
# Out of some 290,000 compounds screened, about 1,500 (0.52%) were called active. No stated cut-off is given here; in the data, active means inhibition above about 50%; inactive means the rest. For the sample, actives were picked, then their nearest neighbours and some compounds at random.
# Molecular target: Dual specificity protein phosphatase 3 (Homo sapiens) (UniProt P51452)
# Experiment: inhibition of human DUSP3 activity – biochemical, absorbance, uHTS, primary screen (AID 1654)
# [1] = recombinant VHR phosphatase, pNPP absorbance, at 13.3 µM, stronger effect = higher value
# Sequence of Dual specificity protein phosphatase 3 (Homo sapiens) (P51452 whole entry, looked up): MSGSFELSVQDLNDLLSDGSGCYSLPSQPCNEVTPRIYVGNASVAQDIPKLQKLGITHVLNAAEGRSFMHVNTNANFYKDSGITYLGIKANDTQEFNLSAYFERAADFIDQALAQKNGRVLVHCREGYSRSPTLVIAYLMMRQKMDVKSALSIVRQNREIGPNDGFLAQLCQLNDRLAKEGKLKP
structure (smiles),measurement,setting,value
O=C(O)C1CCC(CNS(=O)(=O)c2ccc(Br)cc2)CC1 (stereo unspecified),inhibition,[1],13.3% (inactive)
Cc1cc(-c2nnc(SCC(=O)Nc3ccc(F)cc3)n2N)n[nH]1,inhibition,[1],8% (inactive)
Cc1ccc(NC(=O)C2CCCN2S(=O)(=O)c2cccc3cccnc23)c(C)c1 (stereo unspecified),inhibition,[1],-0.7% (inactive)
COc1ccc(N2CCN(C(C)=C3C(=O)c4ccccc4C3=O)CC2)cc1,inhibition,[1],30.2% (inactive)
CCOC(=O)c1c(S(=O)(=O)Nc2ccc(CN3CCC(C)CC3)cc2)c(C)n(C)c1C,inhibition,[1],-22.3% (inactive)
CC1CCN(C(=O)/C(=C\c2ccccc2F)NC(=O)c2ccccc2)CC1,inhibition,[1],18.5% (inactive)
C/C(=N/O)c1ccc(N2C(=O)C3C4C=CC(C3C2=O)C2C3C(=O)N(c5ccc(/C(C)=N/O)cc5)C(=O)C3C42)cc1 (stereo unspecified),inhibition,[1],-7.1% (inactive)
Cc1ccc(C(NC(=O)N2CCCC2)C(Cl)(Cl)Cl)cc1F (stereo unspecified),inhibition,[1],51.3% (active)
O=C1Nc2cc(C(=O)N3CCN(c4ccc(F)cc4)CC3)ccc2NC1CSCc1cccc(F)c1 (stereo unspecified),inhibition,[1],-24.2% (inactive)
COc1ccccc1N1CCC(N2CCN(CC(C)(C)C)C(CCO)C2)CC1 (stereo unspecified),inhibition,[1],59.1% (active)
O=C1/C(=C/c2ccc(F)cc2)SC(=S)N1CCCC(=O)N1CCCCC1CCO (stereo unspecified),inhibition,[1],42.6% (inactive)
CC(=O)Nc1ccc(S(=O)(=O)N2CCC(C(=O)NC3CC3)CC2)cc1,inhibition,[1],14.9% (inactive)
CCC(C(=O)NC1CCCC1)N(C(=O)Cn1nnc(-c2ccc(C)o2)n1)c1ccc(OC)c(OC)c1 (stereo unspecified),inhibition,[1],13% (inactive)
Nc1nc(SCC(=O)Nc2ccc(Cl)cc2C(F)(F)F)n[nH]1,inhibition,[1],2.5% (inactive)
CCN(C(=O)CSc1nnc(-c2ccncc2)o1)c1ccccc1,inhibition,[1],11% (inactive)
COc1cccc(OC)c1C(=O)Nc1c(C(=O)N2CCN(c3ccccn3)CC2)oc2ccccc12,inhibition,[1],52.1% (active)
Cc1cc(C(=O)N2CCN(c3ccccn3)CC2)c(C)o1,inhibition,[1],-2.1% (inactive)
COCC(=O)Nc1c(C(=O)N2CCCC2)oc2ccccc12,inhibition,[1],1% (inactive)
CCOc1ccc(CN2CCN(Cc3ccc4cc(F)ccc4n3)CC2CCO)cc1 (stereo unspecified),inhibition,[1],6.4% (inactive)
Cc1cccc(C(=O)OCC(=O)Nc2ccc(F)cc2)c1,inhibition,[1],8% (inactive)
Cc1cc(C)nc(-n2ncc3c2CC(c2ccc(C(C)C)cc2)CC3=O)n1 (stereo unspecified),inhibition,[1],1.9% (inactive)
NC(=S)Nc1c(Cl)cccc1Cl,inhibition,[1],24.6% (inactive)
CSCCNC(=O)c1ccc2nc(Cc3ccccc3F)oc2c1,inhibition,"recombinant VHR phosphatase, pNPP absorbance; at 13.3 µM; stronger effect = higher value",63.9% (inactive)
same,inhibition,"recombinant VHR phosphatase, pNPP absorbance; measured here: average of confirmation repeats; at 13.3 µM; stronger effect = higher value",2.8%
Cc1ccc(NC2CCCN(C(=O)CCc3cn[nH]c3)C2)cc1C (stereo unspecified),inhibition,[1],-2.7% (inactive)
CCOc1cc(/C=N/NC(=O)OC)ccc1OCCSc1ccc(Cl)cc1,inhibition,[1],-3.8% (inactive)
CCOc1cc(/C=N/O)ccc1OCc1ccccc1F,inhibition,[1],-4.1% (inactive)
CC(=O)c1nn(-c2cccc(C(F)(F)F)c2)c(=O)[nH]c1=O,inhibition,[1],-9.5% (inactive)
CN(CCO)c1ccc(/C=N/Nc2nncc3ccccc23)cc1,inhibition,[1],18.2% (inactive)
O=C(Nc1ccc(OCC(=O)N2CCOCC2)cc1)c1cc(F)c(F)cc1Cl,inhibition,[1],25.5% (inactive)
O=C1COc2ccc(S(=O)(=O)Nc3ccc(OC(F)(F)F)cc3)cc2N1,inhibition,[1],-1.9% (inactive)
Cc1ccc(-c2nc(SCC(=O)Nc3ccccc3OC(F)F)c3c(C)c(C(=O)O)sc3n2)cc1,inhibition,[1],113% (active)
COc1ccccc1NC(=O)CSc1nc2sc3c(c2c(=O)n1-c1ccccc1)CCN(C)C3,inhibition,[1],9.1% (inactive)
Cc1ccc(C)c(SCc2nc3sc(C(=O)O)c(C)c3c(=O)[nH]2)c1,inhibition,[1],7.2% (inactive)
O=C(C(NS(=O)(=O)c1cccc2nsnc12)c1ccccc1)N1CCN(c2ccccn2)CC1 (stereo unspecified),inhibition,[1],52.7% (active)
CCn1cc(S(=O)(=O)c2cccc(C)c2)c(=O)c2cc(F)c(N3CCN(C)CC3)cc21,inhibition,[1],5.7% (inactive)
O=C(Nc1nnc(-c2ccc(Cl)cc2)o1)c1ccccc1Br,inhibition,[1],41.9% (inactive)
COc1cccc(NC(=O)C2C(c3ccccc3)C2(Cl)Cl)c1 (stereo unspecified),inhibition,[1],-7.8% (inactive)
COC(=O)c1c(NC(=O)COc2ccc(Cl)cc2Cl)sc2c1CC(C)(C)NC2(C)C,inhibition,[1],7.7% (inactive)
CN(C)S(=O)(=O)N1CCC(Oc2cccc(C(=O)NCCCC3CCCC3)c2)CC1,inhibition,[1],-1.9% (inactive)
O=C(O)c1cc(S(=O)(=O)N(Cc2ccccc2)c2ccccc2)ccc1Cl,inhibition,[1],10.4% (inactive)
COc1ccc(CCc2nc(-c3cccs3)no2)cc1,inhibition,[1],-3.6% (inactive)
CCn1c(=S)sc2c(=O)n(CC(=O)Nc3cccc(Br)c3)c(C)nc21,inhibition,[1],-3.6% (inactive)
O=c1c(-c2cccc(Cl)c2)c[nH]n1-c1ccccc1,inhibition,[1],12.5% (inactive)
CCn1nnnc1SCC(=O)c1ccc(C)cc1C,inhibition,[1],8.9% (inactive)
CCOC(=O)CC1COCCN1C(=O)c1cc(COc2ccc(F)c(F)c2)on1 (stereo unspecified),inhibition,[1],-31.1% (inactive)
COc1ccc(NC2CCCN(C(=O)c3ccncc3)C2)cc1 (stereo unspecified),inhibition,[1],54.2% (active)
CN(C)CCN(C(=O)C1=COCCO1)c1nc2ccc(Cl)cc2s1,inhibition,[1],17.5% (inactive)
COc1ccc(CN(C)C(=O)c2cc(-c3ccc(C)cc3C)nc3ccccc23)c(OC)c1OC,inhibition,[1],-8.1% (inactive)
NNC(=O)c1nnn(-c2nonc2N)c1CN1CCCC1,inhibition,[1],52.8% (active)
CCc1ccc2nc3sc(C(=O)Nc4nnc(CC)s4)c(N)c3cc2c1,inhibition,[1],52.7% (active)
CCCCCn1c(=O)[nH]c2cc(C(=O)NCCCN3CCCCC3C)ccc2c1=O (stereo unspecified),inhibition,[1],22.4% (inactive)
Cc1ccc(S(=O)(=O)N(CC(=O)Nc2cccnc2)c2ccc(Br)cc2)cc1,inhibition,[1],-1.5% (inactive)
COc1cc2c(cc1OC)C(C)N(S(=O)(=O)c1cnc(Cl)c(Cl)c1)CC2 (stereo unspecified),inhibition,[1],51.2% (active)
CCOc1cc(/C=C2\C(=N)N3N=C(C)SC3=NC2=O)ccc1OCCOc1ccccc1,inhibition,[1],17.9% (inactive)
O=[N+]([O-])c1cc([N+](=O)[O-])c(Oc2cc(F)cc(F)c2F)cc1NN1CCCCC1,inhibition,[1],16.6% (inactive)
CCOc1ccc(CC(=O)NC2CCN(Cc3ccccc3)CC2)cc1,inhibition,[1],51% (active)
CCOc1ccc2[nH]c(=O)c(CN(CCCO)S(=O)(=O)c3ccc(F)cc3)cc2c1,inhibition,[1],39.4% (inactive)
Cc1cccc2nc(CNc3ccc(F)cc3)cn12,inhibition,[1],-14.9% (inactive)
CCn1c(=S)sc2c(=O)n(CC(=O)Nc3ccc(OC)cc3)c(C)nc21,inhibition,[1],57.9% (active)
COc1ccc(OC)c(C(O)c2nc3ccccc3n2C)c1 (stereo unspecified),inhibition,[1],57% (active)
COc1cc(/C=C2\C(=N)N3N=C(CC(=O)N4CCOCC4)SC3=NC2=O)cc(OC)c1OC,inhibition,[1],-15.7% (inactive)
CCOc1ccc2[nH]c(C(=O)N/N=C/c3cccc(OC)c3OC)cc2c1,inhibition,[1],26.8% (inactive)
CCC(CC)C(=O)N1CCN(c2cccc(C)c2C)CC1,inhibition,[1],-4.1% (inactive)
CCOC(=O)CCc1c(C)c2ccc(OCc3nn[nH]n3)c(C)c2oc1=O,inhibition,[1],-7.7% (inactive)
Cc1ccc(S(=O)(=O)NCC2CCC(C(=O)N3CCOCC3)CC2)cc1 (stereo unspecified),inhibition,[1],52% (active)
Cc1ccc2c(c1)N(CC(=O)N1CCCC(C)C1)C(=O)CO2 (stereo unspecified),inhibition,[1],7.4% (inactive)
CN(CC(=O)Nc1ccc(F)cc1)C(=O)c1ccc(-c2ccc(Cl)cc2)o1,inhibition,[1],16.7% (inactive)
COc1cccc2cc(-c3cc(=O)oc4cc(C)c(O)cc34)oc12,inhibition,[1],-16.6% (inactive)
CC(C)CC(=O)NC(=S)NNC(=O)c1cccc([N+](=O)[O-])c1,inhibition,[1],-16.7% (inactive)
CC(=O)c1ccc(S(=O)(=O)NCc2nnnn2-c2ccccc2)cc1,inhibition,[1],-9.1% (inactive)
CCN(CC)c1ccc(/C=N/NC(=O)CNC(=O)c2cccnc2)cc1,inhibition,[1],-4.7% (inactive)
O=C(c1nnc(-c2ccc(Cl)cc2)o1)C1CCCC1,inhibition,[1],51.3% (active)
CC(=O)N1c2ccc(S(=O)(=O)N3CCC(C(=O)NCc4ccc(F)cc4)CC3)cc2CC1C (stereo unspecified),inhibition,[1],34.4% (inactive)
CC1CCCCC1NC(=O)C1CCCN1S(=O)(=O)c1cccc2nsnc12 (stereo unspecified),inhibition,[1],16.6% (inactive)
COc1ccc(S(=O)(=O)N2CCC(C(=O)N3CCCC3)CC2)cc1C,inhibition,[1],-11.4% (inactive)
Cc1ccc(C)c(S(=O)(=O)Nc2cc(C)on2)c1,inhibition,[1],16.3% (inactive)
Cc1noc(C)c1CCC(=O)N1CCCC(CO)(Cc2ccccc2)C1 (stereo unspecified),inhibition,[1],5.7% (inactive)
Cc1cc(C)nc(NNC2=CC(=O)CC(C)(C)C2)n1,inhibition,[1],51.3% (active)
C=CCN1C(=NC(=O)COc2ccccc2)SC2CS(=O)(=O)CC21 (stereo unspecified),inhibition,[1],19% (inactive)
COc1ccc(CCNS(=O)(=O)c2ccc(F)cc2)cc1OC,inhibition,[1],2.8% (inactive)
NC(=O)N1CCc2ccccc21,inhibition,[1],30.9% (inactive)
COc1ccc(-c2cc(C(=O)N(C)Cc3ccccc3)c3ccccc3n2)cc1,inhibition,[1],12.2% (inactive)
CC1CCCCC1NC(=O)c1cn(C)c2ccc(S(=O)(=O)N3CCOCC3)cc2c1=O (stereo unspecified),inhibition,[1],5.7% (inactive)
COc1cc(C(=O)NCc2ccncc2)cc(Br)c1OCc1ccccc1,inhibition,[1],50% (active)
COc1cc(Cl)ccc1OCc1cc(C(=O)N(C)CCc2c(C)n[nH]c2C)no1,inhibition,[1],1.6% (inactive)
O=C1C(Cl)=C(N2CCOCC2)C(=O)N1c1ccccc1,inhibition,[1],29.6% (inactive)
COc1cccc(C(=O)Nc2nnc(S(=O)(=O)N3CCCCC3)s2)c1,inhibition,[1],9.5% (inactive)
COC1=C(N2CCOCC2)C(=O)c2ccccc2C1=O,inhibition,[1],57.3% (active)
COc1cc2cc(C(=O)N/N=C/c3cccc(OC)c3OC)[nH]c2cc1OC,inhibition,[1],58.2% (active)
Cc1cc(C)cc(NC(=S)NCCCN2CCOCC2)c1,inhibition,[1],-2.7% (inactive)
COCCN(C(=S)Nc1cccc(Cl)c1C)C(C)c1ccco1 (stereo unspecified),inhibition,[1],19.1% (inactive)
CCOc1ncccc1C(=O)N(CC)CC(=O)Nc1ccc(NC(C)=O)cc1,inhibition,[1],1.3% (inactive)
CCOc1ccc(CN2CCN(CCCc3ccccc3)C(CCO)C2)cc1 (stereo unspecified),inhibition,[1],8.1% (inactive)
O=C(O)CC(CC(=O)N1CCOCC1)c1ccccc1 (stereo unspecified),inhibition,[1],-12.8% (inactive)
COc1cc(C(=O)NCc2ccc(-n3cccc3)cc2)cc(OC)c1OC,inhibition,[1],33.3% (inactive)
